14-3-3 Bad inh: disrupts binding of bovine 14-3-3 zeta to phospho-Bad peptide; TR-FRET 14-3-3zeta/Dy647-pBad peptide displacement, 1 h; 0.71% of 220,000 active; AID 781; inhibition, % at 21.7 µM;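 active = inhibition above about 70%, limit read from the data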
Target sequence (P63103 whole entry, looked up): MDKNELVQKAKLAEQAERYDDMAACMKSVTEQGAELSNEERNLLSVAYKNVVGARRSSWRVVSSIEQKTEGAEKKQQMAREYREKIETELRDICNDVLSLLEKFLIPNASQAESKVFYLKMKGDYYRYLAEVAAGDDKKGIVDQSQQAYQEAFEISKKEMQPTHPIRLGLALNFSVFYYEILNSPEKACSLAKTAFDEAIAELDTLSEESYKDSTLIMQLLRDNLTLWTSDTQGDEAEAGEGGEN
Mcl1 Bid PPI: Mcl-1/Bid interaction inhibition | Q07820 | TR-FRET Mcl-1/Bid-Dy647 peptide binding, 1536-well | inhibition, % at 21.7 µM | 0.97% of 220,000 active | AID 1021;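 active = compounds that cut the binding signal by more than half at the single screening dose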;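 note: His-tagged Mcl-1 with europium anti-His antibody binding Bid BH3 peptide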
Target sequence (Q07820 whole entry, looked up): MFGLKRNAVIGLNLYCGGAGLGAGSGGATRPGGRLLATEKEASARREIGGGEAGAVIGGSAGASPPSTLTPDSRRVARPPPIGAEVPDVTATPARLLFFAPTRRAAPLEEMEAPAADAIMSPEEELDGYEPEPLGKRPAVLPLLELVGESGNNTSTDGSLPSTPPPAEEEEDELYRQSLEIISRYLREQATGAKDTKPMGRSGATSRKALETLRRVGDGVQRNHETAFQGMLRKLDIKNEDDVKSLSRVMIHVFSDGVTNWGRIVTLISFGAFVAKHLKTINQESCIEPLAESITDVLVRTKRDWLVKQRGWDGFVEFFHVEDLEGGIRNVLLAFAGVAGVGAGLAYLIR
Mcl1 Noxa PPI: Mcl-1/Noxa interaction inhibition; Q07820; TR-FRET Mcl-1/Noxa peptide binding, 2 h; inhibition, % at 21.7 µM; 1.5% of 220,000 active;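 active = compounds that cut the protein-peptide binding signal by more than 50% relative to plate controls in a single-dose test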;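 note: His-tagged Mcl-1 with rhodamine Noxa BH3 peptide and terbium anti-His antibody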
p47phox inh: inhibitors of human p47phox binding; P14598; p47phox/p22phox peptide binding, fluorescence polarization, 2 h; inhibition, % at 24.7 µM; 0.53% of 220,000 active; AID 1274;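 active = inhibition above about 30%, limit read from the data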
Mcl-1 Bim block: human Bim-Mcl-1 interaction inhibition. Q07820. Bead-based flow cytometry, Bim peptide-Mcl-1 binding. inhibition, % at 10 µM. 0.1% of 190,000 active. AID 1009; in the data active = inhibition above about 40%
Of the large screens only hits and unclear results are named; the others gave an inactive call; ! = not active in a repeat; [ ] = another dose, or the depositor's remark. In the library only some 3.2% were active in any assay of this set; here they are far more common.

COCCn1cnc2c(c1=O)c1nc3ccccc3nc1n2/N=C/c1ccc(OC)c(OC)c1	Mcl1 Noxa PPI 51 (no result: Mcl-1 Bim block)
c1ccc(-c2ccccc2-c2nc(-c3ccncc3)no2)cc1	none
Cc1ccccc1-c1nc(CS(=O)(=O)CC(=O)NCCCN2CCCC2)c(C)o1	none
Cc1cccc(Nc2nc3c(S(=O)(=O)c4ccccc4)nnn3c3ccccc23)c1	Mcl1 Bid PPI 57
O=c1nc2s/c(=C\c3ccc(-c4ccccc4[N+](=O)[O-])o3)c(=O)n2nc1-c1ccccc1	Mcl1 Noxa PPI 96
O=C(Nc1ccc(S(=O)(=O)Nc2ncccn2)cc1)c1ccccc1NS(=O)(=O)c1ccc(Cl)cc1	none (no result: Mcl-1 Bim block)
O=C(COC(=O)CCS(=O)(=O)c1ccc(Cl)cc1)Nc1ncc(Cl)cc1Cl	Mcl1 Bid PPI 93
O=C1C=CC(=O)C(C2=C3C(=O)N(CCc4ccccc4)CC(=O)N3CCC2)=C1	Mcl1 Noxa PPI 84.2
NC(=O)c1c(NC(=O)C2c3ccccc3Oc3ccccc32)sc2c1CCCCC2	Mcl1 Noxa PPI 68
O=C(Nc1nc(COc2ccccc2)cs1)c1ccccc1F	none
Cc1ccc(S(=O)(=O)CC(=O)N2CCOCC2)cc1	none
COc1cc(CC(=O)O)ccc1O	none (no result: Mcl-1 Bim block)
Cc1ccc(C2NC(=O)NC(O)(C(F)(F)F)C2C(=O)c2ccccc2)o1 (centres undefined)	none
C=C(C)C(=O)Nc1cccc(C2=NOC3(C2)C[C@@H](C(N)=O)N(C(=O)C2(C)CC2)C3)c1 (some centres undefined)	Mcl1 Noxa PPI 60.5 (no result: Mcl-1 Bim block)
COc1ccc(CNC(=O)COC(=O)c2ccccc2C(=O)c2ccccc2)cc1	none
COc1cc(-c2nc3cnccn3c2Nc2ccccc2)ccc1O	Mcl1 Noxa PPI 55
C/C(=N\NC(=O)c1cccnc1)c1ccc(OC2OCCOC2Oc2ccc(/C(C)=N/NC(=O)c3cccnc3)cc2)cc1 (centres undefined)	14-3-3 Bad inh 87
CCc1cccc(NS(=O)(=O)c2ccc3c(c2)oc(=O)n3C)c1	p47phox inh 40
CC(/C=C1\SC(=S)N(NS(=O)(=O)c2ccccc2)C1=O)=C\c1ccccc1	Mcl1 Noxa PPI 79 (no result: Mcl-1 Bim block)
CN(C)S(=O)(=O)c1ccc(Cl)c(NC(=O)CSc2nnnn2-c2ccc(O)cc2)c1	Mcl1 Bid PPI 56.2
CCN(CC)c1ccc(C(=O)N/N=C(\C)c2cccnc2)cc1	none
CCc1cccc(C)c1NC(=S)NCc1cccn1C	none
CCN1CCN(C(=S)Nc2cc(S(=O)(=O)N(CC)CC)ccc2C)CC1	none
O=C(c1ccco1)N1CCN(Cc2nc(Cc3ccccc3)no2)CC1	p47phox inh 131.0
CCCCNC(=O)Oc1cc(CCl)on1	none
CCOc1cc(/C=N/NC(=O)c2cccnc2)ccc1OCc1ccc(C(=O)OC)o1	none
Cn1c(N)c(C(=O)COC(=O)COc2ccccc2C#N)c(=O)n(C)c1=O	none
CC(C)OC(=O)c1cccc(NC(=O)CSc2nnc(N)s2)c1	none
COc1ccc(NC(=O)COc2ncnc3ccccc23)cc1S(=O)(=O)N1CCOCC1	Mcl-1 Bim block 41
CCO[C@H]1OC(C(N)=O)=C[C@@H](c2ccc(Br)cc2)[C@@H]1CCCO	none
CC1CCCCC1NC(=O)COC(=O)c1cc(=O)c2ccccc2o1 (centres undefined)	none
C=C(C)C(=O)Nc1cccc(C2=NOC3(C2)C[C@@H](C(N)=O)N(C(=O)C(=C)C)C3)c1 (some centres undefined)	Mcl1 Noxa PPI 82.3 (no result: Mcl-1 Bim block)
Cc1ccc(NC(=O)c2cc(S(=O)(=O)NCCC3=CCCCC3)ccc2F)cc1F	Mcl-1 Bim block 68
CCCn1c(=O)[nH]c(=O)c2c(C(=O)OCC)cc(-c3cccs3)nc21	none
Cc1ccc(-c2c3c([nH]c(=S)c2C#N)CCCC3)o1	Mcl1 Noxa PPI 74
Cc1ccc(-c2csc(NC(=O)c3ccc(C)o3)n2)cc1	none
Cn1c(C2CCCCC2)nc2c1c(=O)[nH]c(=O)n2Cc1ccccc1	none
CCn1c(SCC(=O)NC(=O)NCc2ccco2)nc2sc(C)c(C)c2c1=O	Mcl1 Noxa PPI 55
COc1cc(/C=N/NC(=O)c2cccnc2)ccc1OC(=O)c1ccc([N+](=O)[O-])cc1	Mcl1 Noxa PPI 58
CC1CCN(c2c(NCC3CCC(C(=O)N4CCCCC4)CC3)c(=O)c2=O)CC1 (centres undefined)	none
O=C(N/N=C/c1ccc(O)c(O)c1)c1ccc(CSc2cccc3cccnc23)cc1	Mcl1 Noxa PPI 76
CN(CCOC(=O)C1c2ccccc2Oc2ccccc21)C(C)(C)C	Mcl1 Bid PPI 97
Cc1ccccc1C(=O)N=c1sccn1C	p47phox inh 110.5
CCOC(=O)C1=C(C)NC(=O)NC1c1c(O)ccc2ccccc12 (centres undefined)	none
COc1ccc(/C=N/N2C(=O)CSC2=S)cc1	none
CC(=O)c1sc2nc(-c3cccs3)ccc2c1N	Mcl1 Noxa PPI 74
O=C(CCCOc1ccccc1)N1CCN(c2ccccc2)CC1	Mcl1 Bid PPI 59.3
CCCOC(=O)c1ccc(NC(=O)c2ccccc2[N+](=O)[O-])cc1	none
CCc1cc2c(SCC(=O)N(C)C3CCS(=O)(=O)C3)ncnc2s1 (centres undefined)	none (no result: Mcl-1 Bim block)
O=C(Cc1ccccc1F)NCC1(N2CCOCC2)CCCCC1	Mcl1 Noxa PPI 59.8 (no result: Mcl-1 Bim block)
O=c1c2ccccc2nc(CSc2nnnn2-c2ccccc2)n1-c1ccccc1Cl	p47phox inh 40.5
O=[N+]([O-])c1c(Nc2ccccc2)ccc2nonc12	none
CCc1ccc2c(COn3nnc4ccc(S(=O)(=O)N(C)C)cc43)cc(=O)oc2c1	Mcl1 Bid PPI 52.7
Cc1cc(N=Nc2ccc(C)c(N=Nc3cc(C)c(N)cc3N)c2)c(N)cc1N	Mcl1 Noxa PPI 60 (no result: Mcl-1 Bim block)
Cc1ccc(NC(=S)NC(=O)c2ccc(F)cc2)cc1S(=O)(=O)Nc1ccccc1Cl	none
CC1C(=O)CCN(C(C)C)C1C (centres undefined)	Mcl1 Bid PPI 90
N#C/C(=C\c1ccc(Cl)c([N+](=O)[O-])c1)c1ccccn1	none
CCn1cc(C2=NC(CC(C)C)CO2)c2ccccc21 (centres undefined)	none (no result: Mcl-1 Bim block)
O=C1c2ccccc2C(=O)N1CCCCSc1nnc2ccccn12	p47phox inh 133
N#Cc1cc(-c2ccccc2)nn1-c1ccccc1	14-3-3 Bad inh 80[fluorescence artefact?], Mcl1 Noxa PPI 97, p47phox inh 34
CCN(CC(=O)NC1CCS(=O)(=O)C1)S(=O)(=O)c1cccc(C(C)=O)c1 (centres undefined)	p47phox inh 43

High-throughput results deposited in PubChem BioAssay by several laboratories.
